Assay outcomes as filed in PubChem BioAssay.
Sampled rows, rich in hits. Any-hit rate of the full collection: about 1.6%.
KCNQ2 pot = potentiators of rat KCNQ2 potassium channel; Potassium voltage-gated channel subfamily KQT member 2 (Rattus norvegicus), O88943; CHO-K1 KCNQ2, FluxOR thallium flux fluorescence; stronger effect = higher value; B-score at 10 µM; 0.54% of 310,000 active;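 active means fluorescence ratio B-score at least 3 SD of library B-scores, with initial fluorescence B-score within 3 of them, cut at about 5.3 in these data; same plate scores as AID 2156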;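 further: B-score of peak minus minimum over baseline fluorescence ratio after K+ and Tl+ stimulus; positive B-score means potentiation of KCNQ2 with more thallium influx and brighter signal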
KCNQ2 block = rat KCNQ2 potassium channel inhibitors, primary screen, cell-based, CHO-K1, FluxOR thallium flux, B-score | 20 min; stronger effect = lower value | B-score at 10 µM | 1.1% of 310,000 active | AID 2156, 2009;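 active means fluorescence ratio B-score at most minus 3 library SDs, with starting brightness B-score within 2 library SDs, cut at about -5.5 in these data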
Kir21 conf inh = mouse Kir2.1 channel blockers, retest, confirmation, cell-based, FluxOR thallium flux, duplicate. shares compounds with KCNQ2 pot. Kir2.1-expressing cells, FluxOR thallium flux fluorescence; stronger effect = lower value. Tl flux remaining, % of negative control (stronger effect = lower value), % at 10 µM. 41% of 2,300 active. AID 2032, 2009;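 active means Primary-screen hit whose thallium flux fell at least 3 control SD below untreated wells in both duplicates, with normal baseline fluorescence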
HEK293 ctr = parental HEK293 activity in Kir2.1 inhibitor counter-screen; FluxOR signal as % of negative control (100 = no effect), % at 10 µM; parental HEK293 cells, FluxOR thallium flux fluorescence; 0% = unstimulated blank wells; 19% of 2,300 active; shares compounds with KCNQ2 pot;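 active means dye signal at least 3 control SD above or below untreated wells in both duplicates, raw fluorescence within 3, either direction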;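 further: percent is based on the flux ratio of peak minus minimum fluorescence over baseline F0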
CHO-K1 ctr = nonspecific thallium flux increase in parental CHO-K1, confirmation, counter-screen for KCNQ2 potentiator project, cell-based, FluxOR thallium flux, duplicate | activity increase over 3SD of controls, % at 10 µM | parental CHO-K1 cells, FluxOR thallium flux fluorescence; zero = vehicle mean+3SD, 100% = vehicle-minus-blank window | shares compounds with KCNQ2 pot | AID 2282, 2010 | 43% of 1,200 active;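 active means signal rise of at least 3 SD above the untreated control mean, in both duplicate wells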;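 further: counter screen of KCNQ2 potentiator hits so any rise reflects channel-independent effects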
KCNQ1 pot spec = human KCNQ1 channel potentiation off-target, confirmation, selectivity assay for KCNQ2 potentiator project, cell-based, CHO, FluxOR thallium flux; shares compounds with KCNQ2 pot; CHO KCNQ1 stable, FluxOR thallium flux fluorescence; beyond 3SD, as % of vehicle-control signal; activation over 3SD threshold, % at 10 µM; 28% of 1,200 active; AID 2283, 2010;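 active means fluorescence ratio rise of at least 3 SD of vehicle wells above their mean, in both replicate wells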
KCNQ2 pot confirm = rat KCNQ2 channel potentiators, confirmation, cell-based, CHO, FluxOR thallium flux, duplicate. shares compounds with KCNQ2 pot. CHO-KCNQ2 cells, FluxOR thallium flux fluorescence. AID 2287, 2010. 68% of 1,200 active. potentiation, less the hit threshold, % at 10 µM;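 active means fluorescence ratio rising 3 SD or more over the vehicle control mean in both replicates, plus primary screen hit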;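 further: peak minus minimum thallium fluorescence divided by baseline after K/Tl stimulus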
Kir21 spec = mouse Kir2.1 channel activation off-target, confirmation, selectivity assay for KCNQ2 potentiator project, cell-based, HEK293, FluxOR thallium flux | 2% of 1,200 active | HEK293 Kir2.1, FluxOR thallium flux fluorescence | shares compounds with KCNQ2 pot | activity over 3SD threshold, % at 10 µM | AID 2345, 2010;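 active means fluorescence ratio rise of at least 3 SD above the vehicle-control mean, seen in both replicates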
KCNQ2 W236L pot = potentiators of retigabine-insensitive KCNQ2 W236L, mechanism study for KCNQ2 potentiator project, cell-based, rat KCNQ2 W236L, CHO, automated patch clamp | 10% of 940 active | AID 2558, 2010 | automated patch clamp current | current increase over 3SD of negative controls (%), stronger effect = higher value, % at 25 µM | shares compounds with KCNQ2 pot;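 active means current increase at least 3 SD of the untreated controls above them in both duplicate recordings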
Target sequence (O88943 whole entry W236L, looked up): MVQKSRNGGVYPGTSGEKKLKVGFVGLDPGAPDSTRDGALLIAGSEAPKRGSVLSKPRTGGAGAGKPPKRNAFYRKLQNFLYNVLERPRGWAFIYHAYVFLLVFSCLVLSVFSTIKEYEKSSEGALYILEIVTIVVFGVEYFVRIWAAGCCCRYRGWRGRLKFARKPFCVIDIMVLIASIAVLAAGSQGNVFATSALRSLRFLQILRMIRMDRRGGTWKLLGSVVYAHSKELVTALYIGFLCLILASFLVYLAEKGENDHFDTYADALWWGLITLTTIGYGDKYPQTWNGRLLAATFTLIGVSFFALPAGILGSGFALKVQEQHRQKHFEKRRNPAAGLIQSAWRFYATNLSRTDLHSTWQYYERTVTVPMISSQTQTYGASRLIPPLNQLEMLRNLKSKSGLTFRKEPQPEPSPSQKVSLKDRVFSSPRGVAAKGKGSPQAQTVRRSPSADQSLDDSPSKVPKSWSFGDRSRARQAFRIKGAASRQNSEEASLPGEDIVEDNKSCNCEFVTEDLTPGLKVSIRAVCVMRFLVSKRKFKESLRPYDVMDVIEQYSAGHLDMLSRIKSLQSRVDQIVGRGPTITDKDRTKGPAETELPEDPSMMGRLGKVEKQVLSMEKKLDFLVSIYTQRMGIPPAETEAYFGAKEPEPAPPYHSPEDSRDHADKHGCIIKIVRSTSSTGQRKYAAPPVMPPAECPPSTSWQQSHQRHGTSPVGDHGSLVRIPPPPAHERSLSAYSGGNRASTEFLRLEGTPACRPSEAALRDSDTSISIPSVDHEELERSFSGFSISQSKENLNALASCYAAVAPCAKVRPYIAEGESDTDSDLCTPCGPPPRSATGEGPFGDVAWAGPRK
Hits are given with their value; 0 = inactive; - = no result given.

SMILES	KCNQ2 pot	KCNQ2 block	Kir21 conf inh	HEK293 ctr	others
CCOc1cc(C)c(Cl)cc1S(=O)(=O)NCc1ccco1	-	0	56%	0
COc1ccc(OC)c(NC(=O)Nc2c(O)ccc3ccccc23)c1	7.8	0	-	-	CHO-K1 ctr=0;KCNQ1 pot spec=0;KCNQ2 pot confirm=0;Kir21 spec=0
CCC1(C)Cc2c(sc3nnn(Cc4ccccc4Cl)c(=O)c23)CO1 (stereo not given)	-	0	-	-
CCOc1cc(/C=C2\C(=O)ON=C2c2ccccc2)cc(Br)c1O	0	0	0	46%
O=C(Nc1cccc(F)c1)NC1(C(=O)N2CCOCC2)CCCCC1	-	0	-	-
O=c1c(-c2ccco2)[n+]([O-])c2ccccc2n1OCc1ccccc1[N+](=O)[O-]	-	0	-	-
CCOC(=O)C(=CNc1ccc(NC2=NCC(C)(C)S2)cc1)C(=O)OCC	-	0	58.5%	0
CCn1c(Sc2ccc(N)cc2Cl)nc2ccccc21	-	0	76%	0
COc1ccc(CC(=O)Nc2ccccc2N2CCCC2)cc1	0	0	62%	0
COc1ccccc1CNC(=O)c1sccc1C	-	0	-	-
Cc1ccc(-c2nc(CS(=O)CC(=O)NCCN3CCCCC3C)c(C)o2)cc1 (stereo not given)	0	0	-	-
O=C(NNc1cc(N2CCOCC2)nc(N2CCOCC2)n1)c1ccc(Cl)c(Cl)c1	0	0	-	-
CCC(Sc1nnc(-c2ccco2)n1C)C(=O)Nc1nnc(C)s1 (stereo not given)	0	0	-	-
CN(C)C(=O)c1cc(F)ccc1Sc1cc(Cl)ccc1Cl	-	0	47%	0
O=C(N/C(=C/c1ccccc1)C(=O)N1CCCCC1)c1ccco1	0	0	-	-
CSc1cccc(NC(=O)C2C3C=CC4(O3)C2C(=O)N(CCN2CCOCC2)C4C(=O)NC2CCCCC2)c1 (stereo not given)	0	0	-	-
COc1cccc(C2=Nn3c(nnc3-c3ccccc3O)SC2)c1	-	0	-	-
CCOC(=O)c1cc2c(=O)n3ccccc3nc2n(CCCOC)c1=NC(=O)c1ccncc1	8.6	0	0	0	CHO-K1 ctr=0;KCNQ1 pot spec=0;KCNQ2 pot confirm=0;Kir21 spec=0
Cc1c(C)n(CCN(C)C)c2ccc(C(=O)OCCN(C)C)cc12	0	0	-	-
COC(CNC(=O)CCc1c(C)nc2c(c(C)nn2-c2ccc(C)cc2)c1C)OC	0	0	-	-
N#C/C(=C/C=C/c1ccccc1)C(=O)Nc1ccccc1	-	0	-	-
CSc1ccc(-c2sc(Nc3ccccc3)n[n+]2-c2ccccc2)cc1	-	0	-	-
CC(C(=O)NCc1ccco1)n1cc([N+](=O)[O-])cn1 (stereo not given)	0	0	-	-
COc1ccc(S(=O)(=O)NN(C)c2ncc(C(F)(F)F)cc2Cl)cc1	-	0	61%	0
CSc1c(CC(=O)Nc2ccccc2)n(Cc2ccccc2)c2ccccc12	-	0	-	-
SMILES	KCNQ2 pot	KCNQ2 block	Kir21 conf inh	HEK293 ctr	others
Cc1cc(NC(=O)CCCn2ccc([N+](=O)[O-])n2)n(Cc2ccc(F)cc2)n1	0	0	-	-
Cc1cc(C)c(S(=O)(=O)Nc2ccc(O)cc2)cc1C	10	0	-	-	CHO-K1 ctr=0;KCNQ1 pot spec=1.5;KCNQ2 pot confirm=40;Kir21 spec=0;KCNQ2 W236L pot=0
CCN(CC(=O)NCCc1ccc(S(N)(=O)=O)cc1)Cc1ccccc1	-	0	-	-
Cc1cc(C)c(S(=O)(=O)NCc2ccc3c(c2)OCO3)cc1C	-	0	-	-
Cc1cccc(CSc2nnc([C@@H]3CCCN3C(=O)OC(C)(C)C)o2)c1	-	0	56%	0
CCn1c(COc2ccc(OC)cc2)nc2ccccc21	-	0	-	-
CCOc1ccccc1NC(=O)CS(=O)(=O)c1cn(CC(=O)N2CCOCC2)c2ccccc12	-	0	-	-
CN(C)/C(=N\S(=O)(=O)c1ccc(Cl)cc1)c1ccc(F)cc1	0	0	-	-
O=C(NCC1CCCO1)c1nn2c(C(F)(F)F)cc(-c3cc(Br)cs3)nc2c1Br (stereo not given)	-	0	-	-
O=C(NNC(=O)c1ccccc1Cl)c1ccccc1Cl	0	0	-	-
CC(C)(C)c1ccccc1OCC(=O)Nc1ccccc1C(=O)NCc1cccnc1	0	0	77%	0
C/[N+]([O-])=C\C1C(=O)CCCC1=O	0	0	-	-
COc1ccc(C(OCC(O)CNCCc2ccccc2)c2ccc(OC)cc2)cc1 (stereo not given)	-	0	43.5%	0
COc1ccc(OC)c(NC(=O)NC2CCCCCCC2)c1	12.1	0	0	0	CHO-K1 ctr=0;KCNQ1 pot spec=0;KCNQ2 pot confirm=3.5;Kir21 spec=0;KCNQ2 W236L pot=0
CC(C)=CCN1CCN(Cc2cn(C(C)C)c3ccccc23)CC1CCO (stereo not given)	0	0	-	-
CC(=O)Nc1sc2c(c1C(c1ccccc1Cl)N1CCN(CCO)CC1)CCCC2 (stereo not given)	5.3	0	-	-	CHO-K1 ctr=0;KCNQ1 pot spec=0;KCNQ2 pot confirm=38;Kir21 spec=0;KCNQ2 W236L pot=0
COc1ccc(C(C(=O)NC(C)(C)C)N(C(=O)CCC(=O)Nc2cc(C)on2)c2cccc(F)c2)cc1 (stereo not given)	5.56	0	0	0	CHO-K1 ctr=0;KCNQ1 pot spec=0;KCNQ2 pot confirm=0;Kir21 spec=0
CN(C[C@H](Cc1ccccc1)N(C[C@@H](CC1CCCCC1)N(CCc1ccccc1)N=O)N=O)N=O	-	0	-	-
CC(C)(C)c1ccc(-c2nc3n(c(=O)c2C#N)CCS3)cc1	0	0	-	-
O=C(NC(=S)Nc1cc(S(=O)(=O)N2CCOCC2)ccc1N1CCOCC1)c1ccco1	-	0	-	-
Cc1c(Cl)cccc1NC(=O)CSc1nc(=O)n(CCCN2CCOCC2)c2c1CCC2	-	0	-	-
CCOc1cccc(CNCCO)c1OCc1ccc(Cl)cc1Cl	0	0	-	-
O=c1c2c(-c3cccs3)csc2[nH]c(=S)n1-c1ccccc1	0	0	-	-
S=c1nc(-c2csc3c2CCCC3)[nH][nH]1	-	0	-	-
